An excerpt weighted towards active compounds, which were near 6.7% of everything screened.
T cruzi growth-1: blocks T. cruzi growth in NIH3T3 culture. actives 5.9% (n = 77,000). AID 624255. T. cruzi beta-gal in NIH3T3, GalScreen luminescence, 90 h. inhibition, % at 8.34 µM;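 active means mean inhibition above about 93%, with at least 55% of replicates each passing it, limit read from the data, passing the limit was not always enough; inconclusive means only one of those two conditions holds; inactive means neither condition holds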
C diff HTS: C. difficile growth inhibition | Clostridium difficile clinical isolate growth, OD600, 24 h; stronger effect = lower value | growth activity, negative = inhibition, % at 16 µg/mL (by protocol) | actives 0.25% (n = 86,000) | AID 1259249;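 active means mean growth activity at or below -80% and every replicate also at or below -80%; inconclusive means mean at or below -80% but some replicate above -80%; inactive means mean growth activity above -80%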
Pf Dd2 inh: blocks growth of Plasmodium falciparum Dd2 parasites; P. falciparum Dd2 growth, SYBR Green, 72 h; stronger effect = lower value; activity change, % at 10 µM; actives 2.3% (n = 94,000); in the data active means activity change below about -80%; inconclusive means no clear call, values can overlap the other calls
T cruzi growth-2: Trypanosoma cruzi proliferation inhibition | shares compounds with T cruzi growth-1 | T. cruzi beta-gal in NIH3T3, GalScreen luminescence, 90 h | inhibition, % at 8.35 µM | actives 72% (n = 5,600);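 active means mean replicate inhibition above about 95% and at least 55% of replicates individually reaching it, limit read from the data; inconclusive means only one of the two criteria is met; inactive means neither criterion is met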
T cruzi growth-3: inhibitors of T. cruzi proliferation. inhibition, % at 2.09 µM. shares compounds with T cruzi growth-1. actives 21% (n = 5,600). T. cruzi beta-gal in NIH3T3, GalScreen luminescence, 90 h;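 active means mean inhibition above about 95%, with at least 55% of replicates also reaching it, limit read from the data; inconclusive means meets just one of the two conditions; inactive means meets neither condition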
NIH3T3 tox: NIH/3T3 (mouse) viability loss. NIH/3T3 viability, CellTiter-Glo ATP luminescence, 90 h. AID 651742. actives 14% (n = 5,600). cytotoxicity (signal decrease), % at 8.35 µM. shares compounds with T cruzi growth-1;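 active means mean signal decrease across replicates above about 35% based on untreated-well scatter, with enough replicates individually passing, limit read from the data; inconclusive means no rule stated though some were filed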
NIH3T3 tox 2: cytotoxicity in mouse NIH/3T3 fibroblasts; shares compounds with T cruzi growth-1; NIH/3T3 viability, CellTiter-Glo ATP luminescence, 90 h; inhibition, % at 24.9 µM; actives 56% (n = 5,600); AID 651744;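 active means mean loss of cell viability signal at or above a set limit, and enough replicates individually reaching it; inconclusive means meets only the mean limit or only the replicate share; inactive means meets neither condition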
Numbers stand for hits; – = inactive; ? = inconclusive; · = no result given.

SMILES	T cruzi growth-1	C diff HTS	Pf Dd2 inh	T cruzi growth-2	T cruzi growth-3	NIH3T3 tox	NIH3T3 tox 2
Cc1ccc(S(=O)(=O)Nc2ccc3c(c2)C(=O)N([C@H](C)CO)C[C@@H](C)[C@@H](CN(C)Cc2ccc(C(=O)O)cc2)OCCCC[C@@H](C)O3)cc1	–	·	–	·	·	·	·
COc1ccc(C#Cc2ccc3c(c2)O[C@@H](CN(C)C(=O)NC2CCCCC2)[C@H](C)CN([C@H](C)CO)S3(=O)=O)cc1	?	–	–	103	99	–	–
C[C@@H]1CN([C@@H](C)CO)S(=O)(=O)c2ccc(C#Cc3ccccc3)cc2O[C@H]1CN(C)C(=O)Nc1ccccc1	123	–	–	98	108	40	36
C[C@@H]1CCCCO[C@@H](CN(C)C(=O)Nc2ccc(C(F)(F)F)cc2)[C@H](C)CN([C@H](C)CO)C(=O)c2cc(NC(=O)NC3CCCCC3)ccc2O1	117	–	–	104	109	–	–
O=C(C[C@@H]1C=C[C@H](NC(=O)Nc2ccc3c(c2)OCO3)[C@H](CO)O1)NCCCN1CCOCC1	·	–	–	·	·	·	·
Cc1cccc(S(=O)(=O)N2C[C@@H]3[C@H](c4ccccc42)[C@@H](CO)N3CC2CCCC2)c1	–	–	–	·	·	·	·
COCC(=O)NC[C@H]1N[C@H](CO)[C@@H]1c1ccc(C2=CCCCC2)cc1	98	–	–	–	–	–	–
Cc1noc(C)c1S(=O)(=O)Nc1cccc2c1O[C@@H](CN(C)Cc1ccc(-c3ccccc3)cc1)[C@@H](C)CN([C@@H](C)CO)C2=O	–	·	–	·	·	·	·
C/C=C/c1ccc2c(c1)O[C@@H](CN(C)Cc1cccnc1)[C@H](C)CN([C@H](C)CO)S2(=O)=O	107	–	–	–	–	52	65
C[C@H](CO)N1C[C@H](C)[C@@H](CN(C)Cc2ccncc2)Oc2ncc(C#Cc3ccncc3)cc2C1=O	–	–	–	·	·	·	·
C[C@H]1CCCCO[C@@H](CN(C)Cc2ccc(Cl)c(Cl)c2)[C@@H](C)CN([C@@H](C)CO)C(=O)c2cc(NC(=O)Nc3ccc(C(F)(F)F)cc3)ccc2O1	–	–	–	·	·	·	·
CC1C=NC(S(=O)(=O)N2CC[C@@H]3[C@@H](CO)N(C)c4ccc(-c5ccc(F)cc5)cc4[C@@H]32)=N1 (stereo partly specified)	–	–	–	·	·	·	·
C[C@@H]1CN([C@H](C)CO)C(=O)c2cc(C#Cc3cccc(F)c3)cnc2O[C@H]1CN(C)C(=O)c1ccccc1F	104	–	-85	106	–	43	?
C[C@H](CO)N1C[C@H](C)[C@@H](CN(C)C(=O)NC2CCCCC2)OCCCC[C@H](C)Oc2ccc(NC(=O)Nc3ccc(C(F)(F)F)cc3)cc2C1=O	–	–	–	·	·	·	·
COc1ccc(-c2ccc([C@H]3[C@H](C#N)N(C(=O)c4cccc(F)c4)[C@H]3CO)cc2)cc1	106	–	?	101	111	–	–
CCCNC(=O)N1[C@H](CO)[C@@H](c2ccccc2)[C@@H]1CNC(=O)c1ccccc1	–	–	–	·	·	·	·
CC(C)CC#Cc1ccc2c(c1)O[C@@H](CN(C)C(=O)c1cccc(F)c1)[C@@H](C)CN([C@@H](C)CO)S2(=O)=O	102	–	–	105	105	–	104
CCCC(=O)Nc1ccc2c(c1)C(=O)N(C)C[C@@H](OC)[C@H](C)CN(Cc1ccncc1)[C@@H](C)CO2	–	·	·	·	·	·	·
CC(=O)N(C)C[C@@H]1Oc2cc(C3=CCCCC3)ccc2S(=O)(=O)N([C@H](C)CO)C[C@H]1C	–	·	–	·	·	·	·
C[C@@H]1CN([C@@H](C)CO)S(=O)(=O)c2ccc(C#CC3CC3)cc2O[C@H]1CN(C)Cc1ccccn1	?	–	–	99.7	–	64.5	72.2
CCC(=O)N1[C@H](CN(C)C(C)=O)[C@@H](c2ccc(C3=CCCC3)cc2)[C@@H]1CO	–	–	–	·	·	·	·
CC(C)CC#Cc1ccc2c(c1)O[C@H](CN(C)Cc1ccc3c(c1)OCO3)[C@H](C)CN([C@@H](C)CO)S2(=O)=O	96	–	–	?	107	–	106
O=C(N[C@@H]1CC[C@@H](CC(=O)N2CCC(Cc3ccccc3)CC2)O[C@H]1CO)c1cnccn1	·	–	–	·	·	·	·
CCCNC(=O)N1CC2(C1)[C@@H](c1ccccc1)[C@H](CO)N2C(=O)C1CC1	·	–	–	·	·	·	·
Cc1ccc(S(=O)(=O)N2C[C@@H](O)COC[C@H]3O[C@H](CC(=O)N[C@H]4CCN(Cc5ccccc5)C4)CC[C@@H]32)cc1	–	·	–	·	·	·	·
SMILES	T cruzi growth-1	C diff HTS	Pf Dd2 inh	T cruzi growth-2	T cruzi growth-3	NIH3T3 tox	NIH3T3 tox 2
C[C@@H]1CN([C@H](C)CO)S(=O)(=O)c2ccc(C#Cc3ccc(F)cc3)cc2O[C@@H]1CN(C)S(C)(=O)=O	?	–	–	?	–	46	66
CC(C)CC#Cc1cnc2c(c1)C(=O)N([C@@H](C)CO)C[C@@H](C)[C@H](CN(C)C(=O)Nc1cc(F)ccc1F)O2	115.0	–	–	101.4	99.7	–	74.4
CN(C)C(=O)C[C@@H]1C[C@H]2c3cc(NC(=O)CC4CC4)ccc3O[C@H]2[C@@H](CO)O1	–	·	–	·	·	·	·
COc1ccc(S(=O)(=O)N(C)C[C@H]2OCCCC[C@@H](C)Oc3ccc(NC(=O)Nc4ccc(F)cc4)cc3C(=O)N([C@@H](C)CO)C[C@H]2C)cc1	–	–	–	·	·	·	·
C[C@H]1CN([C@@H](C)CO)C(=O)Cc2cc(NC(=O)CCCN(C)C)ccc2O[C@H]1CN(C)S(=O)(=O)c1ccc(F)cc1	–	–	–	·	·	·	·
COCCNC(=O)C[C@H]1CC[C@@H](NC(=O)NC2CCCC2)[C@@H](CO)O1	·	–	–	·	·	·	·
C[C@H](CO)N1C[C@H](C)[C@@H](CN(C)Cc2ccc(Oc3ccccc3)cc2)Oc2c(NC(=O)Nc3ccc(C(F)(F)F)cc3)cccc2C1=O	129	–	–	101	–	–	104
N#C[C@@H]1[C@@H](c2ccc(-c3cccc(F)c3)cc2)[C@@H](CO)N1S(=O)(=O)c1cccc(F)c1	98.7	–	–	99.1	–	39.4	66.1
CO[C@@H]1CN(C)C(=O)c2cc(NC(=O)c3ccc(Oc4ccccc4)cc3)ccc2OC[C@H](C)NC[C@H]1C	–	–	–	·	·	·	·
C[C@H](CO)N1C[C@H](C)[C@H](CN(C)S(=O)(=O)c2cccs2)Oc2ncc(C#Cc3ccc(C(F)(F)F)cc3)cc2C1=O	–	·	–	·	·	·	·
C[C@H](CO)N1C[C@H](C)[C@@H](CN(C)S(=O)(=O)c2ccc(F)cc2)OCCCC[C@H](C)Oc2ccc(NC(=O)Nc3ccc(C(F)(F)F)cc3)cc2C1=O	–	·	–	·	·	·	·
CC(C)CC#Cc1ccc2c(c1)O[C@H](CN(C)C(=O)c1cccc(F)c1)[C@@H](C)CN([C@@H](C)CO)S2(=O)=O	126	–	–	99	102	–	106
N#Cc1cccc(-c2ccc(C3[C@@H]4CN(C(=O)Nc5ccccc5)C[C@H]3N4)cc2)c1 (stereo partly specified)	·	–	–	·	·	·	·
